NPC1 prom act = activators of NPC1 promoter. Potency, µM (series often up to 9.22 µM), for inactives: at the highest dose activation, usual class: activators. Huh7 NPC1 promoter luciferase reporter, 24 h. actives 2.4% (n = 320,000); further: % of control where 0% means no effect; nearly all actives have a fitted effect of over 60% in size
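Stably transfected Huh7 (NPC1 promoter→luciferase), 1500 cells/well in Opti-MEM + 10% FBS, 2 h settle, then compound 24 h at 37 °C. Luminescence after 10 min with Amplite reagent.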
Rab9 promoter act = activates the Rab9 promoter; Potency, µM (highest dose often 9.22 µM), for the others: top-dose activation, negative = inhibition, actives largely listed as activators; Huh7 Rab9 promoter-luciferase reporter, luminescence, 24 h; actives 2.8% (n = 320,000); further: % of control where 0% means no effect; nearly all actives have a fitted effect of over 60% in size
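Cells were plated at 1500 per well in reduced-serum medium with 10% FBS and left 2 h. Compound in DMSO was then added for 24 h at 37 °C. Reporter signal was read by luminescence after 10 min with luciferase detection reagent.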
FLuc counter = firefly luciferase modulation, counter-screen for miR-21 project. actives 6.9% (n = 360,000). Potency, µM (series often up to 57.5 µM), for the others: top-dose activity change, negative = inhibition, most hits filed as inhibitors. purified FLuc, Km substrates, luminescence inhibition;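 further: plate controls were vehicle for no effect and reference inhibitor for full effect; nearly all actives have a fitted effect of over 55% in size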
Target sequence (P08659 whole entry, looked up): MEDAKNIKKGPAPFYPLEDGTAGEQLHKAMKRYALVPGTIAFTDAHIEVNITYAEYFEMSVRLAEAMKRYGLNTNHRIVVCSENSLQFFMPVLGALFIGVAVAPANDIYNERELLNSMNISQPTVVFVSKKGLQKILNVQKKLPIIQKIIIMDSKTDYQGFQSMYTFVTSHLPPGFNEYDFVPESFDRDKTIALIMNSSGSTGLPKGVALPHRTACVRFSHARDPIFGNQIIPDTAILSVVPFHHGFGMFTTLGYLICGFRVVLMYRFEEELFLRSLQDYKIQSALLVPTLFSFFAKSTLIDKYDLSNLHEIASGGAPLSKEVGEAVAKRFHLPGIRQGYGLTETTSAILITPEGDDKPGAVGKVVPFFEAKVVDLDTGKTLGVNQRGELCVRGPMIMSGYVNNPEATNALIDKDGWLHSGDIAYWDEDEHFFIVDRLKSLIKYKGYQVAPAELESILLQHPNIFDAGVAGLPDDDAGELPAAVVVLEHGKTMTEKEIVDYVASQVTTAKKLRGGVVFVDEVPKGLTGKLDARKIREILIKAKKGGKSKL
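Purified P. pyralis luciferase, 10 nM final, with Km-level 10 uM D-luciferin and 10 uM ATP in 50 mM Tris acetate pH 7.5, 10 mM Mg acetate, 0.01% Tween-20, 0.05% BSA; 6-point qHTS titration about 60 µM downward; luminescence read.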
Luc counter = blocks Kinase-Glo luciferase, a counter-screen artifact | actives 0.28% (n = 200,000) | Q27757 | Kinase-Glo luciferase, ATP luminescence, 8 min | Potency, µM (top dose mostly 38.3 µM), inactives show at the top dose activity change, negative = inhibition, most hits filed as inhibitors; further: on the % scale 0 is the no-effect control and ±100 the full control effect; nearly all actives have a fitted effect of over 60% in size
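Kinase-Glo luciferase light output from ATP and luciferin was measured with 10 uM ATP, within the enzyme's linear range. Buffer: 50 mM imidazole pH 7.2, 50 mM KCl, 7 mM MgCl2, 0.01% Tween 20, 0.05% BSA; luminescence read after 8 min at ambient temperature.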
ELG1 genotox = inducers of genotoxicity in HEK293T ELG1-luciferase cells; HEK293T ELG1-luciferase reporter, luminescence, 16 h; Potency, µM (titrated, usually from 46 µM), for the others: at the top dose activity change, positive = activation, hits mostly activators; actives 1.3% (n = 330,000); AID 504466; further: % of control where 0% means no effect; nearly all actives have a fitted effect of over 60% in size
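Step 1: seed 2,000 HEK293T ELG1-luciferase cells per well. Step 2: add compound or DMSO, incubate 16 hr at 37 °C. Step 3: ONE-Glo, 30 min at room temperature, read luminescence.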
SMN2 splice enh = increases expression of the SMN2 splice variant; Potency, µM (titrated, usually from 46.1 µM), for inactives: at the top dose activity change, positive = activation, usual class: activators; HEK293 SMN2-luciferase splicing reporter, luminescence, 30-36 h; actives 2.8% (n = 210,000); further: % of control where 0% means no effect; nearly all actives have a fitted effect of over 55% in size
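qHTS luciferase splicing reporter: luminescence rises when SMN2 exon 7 is included in transfected HEK293 cells. Compound exposure lasted 30-36 h at 37C, with 4.5 mM final sodium butyrate as control, followed by a ONE-Glo read.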
* hit, by the source's call; ? = inconclusive; . = no result shown; [ ] = another dose, or the depositor's remark. Rows were chosen to be rich in hits. Some 7.3% of all compounds tested hit in one or more screens of this group. The call rests on the fitted dose curve; in most records, active means well fitted curve in the direction sought with a large enough effect; inconclusive means small, poorly fitted or top-dose-only effect, or another doubt; inactive means no such curve, though single readings can be large; an effect the other way counts as inactive or inconclusive. Potency means the concentration at half of the fitted maximal effect.

SMILES	NPC1 prom act	Rab9 promoter act	FLuc counter	Luc counter	ELG1 genotox	SMN2 splice enh
CCc1ccc(C(=O)CSc2n[nH]c(-c3ccncc3)n2)cc1	-1.4%	-1.4%	23.9µM*	-0.2%	-3.1%	-8.7%
O=C(N/N=C/c1c[nH]c2ccccc12)c1cc(Br)ccc1O	18.8%	13.7%	26.9µM*	.	6.2%	.
COc1cc(/C=N/NC(=O)c2ccc3nc[nH]c3c2)ccc1O	-6.0%	-8.8%	?	.	-0.6%	.
Cc1ccc(O)c(-c2n[nH]c3c2C(c2ccccc2F)N(Cc2ccco2)C3=O)c1 (stereo not drawn)	.	.	-12.4%	.	.	3.6%
O=C(Nc1nnc(-c2ccccc2)s1)c1ccc(F)cc1	?	1.41µM*	-12.4%	1.0%	?	?
CCOC(=O)CCc1c(C)c2ccc(OCC(=O)N3CCOCC3)c(C)c2oc1=O	6.0%	5.5%	-2.0%	.	-3.7%	.
COc1ccc(C2=NNC(c3cccs3)=Nc3ccc(OC)cc32)cc1	-0.1%	10.3%	15.1µM*	-0.2%	-4.2%	15.5%
CCOC(=O)c1csc(COc2ccc(OC)cc2)n1	0.447µM*	0.447µM*	?	.	9.3%	.
COc1ccc(/C=C2\SC(=S)N(CCCC(=O)N3CCN(C)CC3)C2=O)cc1	-4.5%	-11.0%	15.1µM*	.	1.0%	.
COc1ccc2c(c1)-c1nc(NC(=O)c3cccc(Br)c3)sc1CC2	.	.	-13.2%	.	.	-26.3%
N=C(N)SCCCN	.	.	.	-3.0%[7.66 µM]	.	-8.9%[9.22 µM]
Cc1ccccc1NC(=O)CC(=O)c1ccccc1	28.2%	?	?	.	10.6%	.
CCn1c(=O)cc(OCC(=O)NCc2ccc(F)cc2Cl)c2ccccc21	.	.	-9.8%	.	.	-4.4%
CC(=O)Nc1ccc(NC(=O)c2cc(=O)c3cc(C)c(C)cc3o2)cc1	-1.2%	3.0%	2.69µM*	.	5.1%	.
COc1ccc(/C=N/c2oc(C)c(C)c2C#N)c(OC)c1	-1.5%	-2.1%	1.4%	0.6%	1.6%	.
CCOC(=O)c1cnc2ccc(OC(F)(F)F)cc2c1Nc1ccccc1C(=O)O	.	.	?	.	.	-5.3%
O=C(NNc1ccccc1[N+](=O)[O-])Nc1ccccc1	0.3%	-2.1%	-26.1%	-4.8%	0.8%	7.3%
CCOc1ccc(CC(=O)NCC(c2cccs2)S(=O)(=O)c2ccc(F)c(C)c2)cc1 (stereo not drawn)	.	.	-8.2%	.	.	.
CCOc1ccc(N(CC)C(=O)Cn2cnc3sc(C)c(S(=O)(=O)N4CCN(c5ncccn5)CC4)c3c2=O)cc1	.	.	-7.7%	.	.	-7.4%
O=C(CCCOc1ccc(Cl)cc1Cl)N1CCN(c2ccccn2)CC1	-2.6%	8.3%	-17.0%	2.0%	-4.1%	-3.4%
CCN(CC)S(=O)(=O)c1cc(NC(=O)C2Cc3ccccc3C(=O)O2)ccc1C (stereo not drawn)	?	?	16.9µM*	.	0.0%	.
CSc1ccc(C(C(C(=O)c2cccs2)N2CCOCC2)N2CCOCC2)cc1 (stereo not drawn)	2.5%	-1.4%	26.9µM*	3.0%	-1.3%	13.8%
COc1cc(/C=C2/N=C(c3ccccc3F)OC2=O)cc(Cl)c1OS(C)(=O)=O	-4.5%	-1.0%	8.49µM*	0.3%	-0.6%	19.0%
CCOc1ccc2oc(C(=O)O)c(C)c2c1	17.7%	21.7%	?	.	9.2%	.
Cn1c2ccccc2c(=O)c2ccc(C#CC3(N)CCCCC3)cc21	3.98µM*	2µM*	6.75µM*	.	7.3µM*	.
SMILES	NPC1 prom act	Rab9 promoter act	FLuc counter	Luc counter	ELG1 genotox	SMN2 splice enh
O=C(Nc1ccc2c(c1)ncn2C1CCCCC1)c1ccco1	?	3.55µM*	13.5µM*	-4.1%	?	22.6%
COc1ccc(Nc2ncc3c(n2)CCN(Cc2ccccc2C)C3)c(OC)c1	.	.	5.0%	.	.	.
COc1ccccc1CNC(=O)CCC1N=C2c3ccccc3N=C(SCc3ccc(C)cc3C)N2C1=O (stereo not drawn)	.	.	-2.0%	.	.	5.4%
CCOc1ccc(/C=C2\SC(=S)N(CC(=O)Nc3ccccn3)C2=O)cc1	14.1%	26.4%	21.3µM*	.	10.4%	.
CCc1ccc(NC(=O)c2ccc3c(=O)n4c(nc3c2)CCCCC4)cc1	19.4%	-0.4%	16.9µM*	.	-7.5%	.
Cc1ccc(-n2cc(CN3CCN(c4ccccn4)CC3)c(-c3ccc(F)cc3)n2)cc1	-4.9%	11.6%	15.1µM*	5.6%	-6.6%	.
O=C(Nc1cccc2ccccc12)/C(Cl)=C/c1ccccc1	1.8%	6.8%	12µM*	7.4%	1.0%	10.1%
Nc1ccccc1C(=O)Nc1ccc(Cl)cc1Cl	?	2.51µM*	10.7µM*	.	?	.
COc1cccc(/C=N/NC(=O)c2cc3c(OC)ccc(OC)c3[nH]2)c1O	-48.6%	-33.2%	-9.9%	.	?	.
Cc1cccc(Nc2ncccc2C(=O)O)c1C	9.8%	2.1%	21.3µM*	.	11.0%	.
COc1ccccc1/C=C/C=N/NC(=O)c1ccc2nc[nH]c2c1	-1.4%	0.9%	16.9µM*	-1.6%	-23.6%	-18.5%
Cc1cccc(-n2c(=O)c3c(c4cc(C)ccc4n3C)n(CC(=O)Nc3ccc(C)cc3C)c2=O)c1	.	.	0.7%	.	.	.
CCOC(=O)c1c(S(=O)(=O)N2CCC(C(=O)Nc3cccc(C#N)c3)CC2)c(C)n(C)c1C	.	.	-7.9%	.	.	.
COc1ccccc1OCC(=O)Nc1ccccn1	?	3.16µM*	3.38µM*	.	2.06µM*	.
CNC(=O)c1c(NC(=O)c2nc(SCc3ccc(C)cc3)ncc2Cl)sc2c1CCCC2	.	.	-1.2%	.	.	0.2%
O=C(O)c1ccccc1-c1ccc(/C=c2\sc3nc4cc(Br)cnc4n3c2=O)o1	-0.5%	-1.7%	-16.1%	-3.1%	2.0%	2.7%
COc1ccc(-c2coc3cc(O)ccc3c2=O)cc1O	?	?	9.53µM*	.	13µM*	.
CCOC(=O)c1ccc(-c2ccc(CO)o2)cc1	1.12µM*	1.58µM*	10.7µM*	-4.3%	?	7.94µM*
O=C(Nc1ccc2oc(-c3ccccc3F)nc2c1)c1ccccc1F	2.24µM*	3.55µM*	4.78µM*	.	15.6%	.
CCN(CC)c1ccc(NC(=O)c2cc(C)nc3c2c(C)nn3-c2ccc(C)cc2)c(C)c1	.	.	-6.3%	.	.	.
COc1ccc(OCc2cc(C(=O)N(C)Cc3cnccn3)no2)c(Cl)c1	25.9%	?	?	.	?	.
COc1cc(Nc2nc3ccccc3c3nnc(C)n23)cc(OC)c1	.	.	-15.8%	.	.	.
CC[n+]1ccccc1/C=C/c1ccc(N(C)C)cc1	-40.2%	-33.6%	-10.3%	-9.7%	-2.1%	-54.5%
C=CCNc1ncnc2c1cnn2-c1ccc(OC)cc1	0.631µM*	0.398µM*	3.38µM*	-1.3%	?	?
C=CCNc1nnc(-c2ccncc2)s1	0.3%	15.9%	-1.2%	-4.8%	-1.3%	-5.3%
Cc1oc(/N=C/c2ccccc2)c(C#N)c1C	2.1%	3.5%	12µM*	.	0.6%	.
Cc1c(Cl)cccc1NC(=O)CCS(=O)(=O)c1ccc2c(c1)CC(C)N2C(=O)C1CC1 (stereo not drawn)	.	.	-4.9%	.	.	.
